Source: PubChem (National Center for Advancing Translational Sciences (NCATS))
SMN2 splice up: SMN2 splice variant enhancement. HEK293 SMN2-luciferase splicing reporter, luminescence, 30-36 h. Potency, µM (series often up to 46.1 µM), actives largely listed as activators. 210,000 compounds, 2.8% hits. AID 1458; also: nearly all actives have a fitted effect of over 55% in size
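HEK293 cells carry an SMN2 minigene-luciferase reporter in which exon 7 inclusion puts luciferase in frame. Cells were seeded at 2000 cells/well, attached for 10-12 hours, then exposed to compounds for 30-36 hours at 37C before ONE-Glo luminescence.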
NPC1 promoter act: NPC1 promoter activation | Huh7 NPC1 promoter luciferase reporter, 24 h | Potency, µM (titrated, usually from 9.22 µM), most hits filed as activators | AID 485313 | 320,000 compounds, 2.4% hits; also: nearly all actives have a fitted effect of over 60% in size
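Huh7 cells stably carrying NPC1 promoter–luciferase, plated in Opti-MEM with 10% FBS for 2 h, were exposed to compound in DMSO for 24 h at 37 °C; luciferase reagent was added for 10 min and luminescence read.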
Luc counter: blocks Kinase-Glo luciferase, a counter-screen artifact; Q27757; Kinase-Glo luciferase, ATP luminescence, 8 min; Potency, µM (titrated, usually from 38.3 µM), most hits filed as inhibitors; 200,000 compounds, 0.28% hits; AID 1379; also: nearly all actives have a fitted effect of over 60% in size
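Recombinant Kinase-Glo luciferase, 10 uM ATP (linear range), luciferin; imidazole pH 7.2 / KCl / MgCl2 / Tween / BSA buffer; 8 min RT; luminescence.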
Rab9 promoter act: activators of Rab9 promoter; Huh7 Rab9 promoter-luciferase reporter, luminescence, 24 h; Potency, µM (titrated, usually from 9.22 µM), hits mostly activators; 320,000 compounds, 2.8% hits; also: nearly all actives have a fitted effect of over 60% in size
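Huh7 cells stably carrying Rab9 promoter–luciferase reporter, plated 1500 cells/well, compound added after 2 h and incubated 24 h at 37 °C; luciferase luminescence then read after 10 min with detection reagent.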
FLuc modulator: firefly luciferase modulation, counter-screen for miR-21 project. P08659. purified FLuc, Km substrates, luminescence inhibition. Potency, µM (top dose mostly 57.5 µM), most hits filed as inhibitors. 360,000 compounds, 6.9% hits. AID 588342; also: nearly all actives have a fitted effect of over 55% in size
Target sequence (P08659 whole entry, looked up): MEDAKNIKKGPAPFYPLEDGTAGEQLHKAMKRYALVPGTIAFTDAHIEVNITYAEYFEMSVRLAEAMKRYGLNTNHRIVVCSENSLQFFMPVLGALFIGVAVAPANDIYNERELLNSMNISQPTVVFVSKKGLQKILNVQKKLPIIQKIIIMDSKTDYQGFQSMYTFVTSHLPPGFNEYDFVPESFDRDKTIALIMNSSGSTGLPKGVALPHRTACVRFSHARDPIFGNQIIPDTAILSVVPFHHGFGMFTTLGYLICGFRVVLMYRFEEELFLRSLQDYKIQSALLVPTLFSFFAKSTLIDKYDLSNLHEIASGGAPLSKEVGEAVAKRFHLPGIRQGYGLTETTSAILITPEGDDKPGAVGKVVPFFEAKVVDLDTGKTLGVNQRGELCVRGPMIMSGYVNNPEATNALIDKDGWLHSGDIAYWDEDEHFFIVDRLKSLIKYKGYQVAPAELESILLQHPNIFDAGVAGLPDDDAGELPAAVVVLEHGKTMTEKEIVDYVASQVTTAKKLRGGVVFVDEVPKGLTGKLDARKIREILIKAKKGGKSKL
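Biochemical qHTS of compounds, final roughly 60 µM downward over six points, against 10 nM purified firefly luciferase using Km concentrations of substrates (10 uM D-luciferin, 10 uM ATP) in Tris acetate pH 7.5 buffer; luminescence output.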
Numbers stand for hits; i = inactive; ? = inconclusive; nt = no result given; [ ] = remark or other dose. Most compounds without a hit are left out; they make up all but 7.3% or so of the library. Calls follow the shape of the dose curve; as a rule, active = well fitted curve in the direction sought with a large enough effect; inconclusive = small, poorly fitted or top-dose-only effect, or another doubt; inactive = no such curve, though single readings can be large; an effect the other way counts as inactive or inconclusive.

SMILES	SMN2 splice up	NPC1 promoter act	Luc counter	Rab9 promoter act	FLuc modulator
O=C(O)c1ccc(N/N=C/C=C/c2ccccc2[N+](=O)[O-])cc1	8.91µM	1.41µM	i	1.41µM	3.38µM
Cc1cc(=O)[nH]c(N/N=C/c2cn(CCC#N)nc2-c2ccccc2)n1	i	i	i	i	19µM
O=C(O)/C=C\c1c2ccc(=O)c(O)c-2oc2c(O)c(O)ccc12	i[9.22 µM]	nt	i[7.66 µM]	nt	nt
Cc1nc2ccccc2c2oc(C(=O)Nc3ccc(C(C)C)cc3)cc12	i	i	i	i	i
Cc1cc(C(=O)NCc2ccccc2C)c2c(C)nn(-c3cccc(F)c3)c2n1	nt	nt	nt	nt	i
CCCCc1ccc(NC(=O)CN2NS(=O)(=O)c3ccccc3C2=O)cc1	i	i	i	i	i
COCCCn1c(=O)c2sccc2n2c(CCCC(=O)NC3CCC(C)CC3)nnc12 (stereo not given)	nt	nt	nt	nt	i
CN(C)C(=S)Nc1nc2ccccc2s1	nt	?	i	?	12µM
Cc1ccc(Cl)cc1N1CCN(C(=O)CCS(=O)(=O)c2cc(Br)cc3c2N(C(=O)C2CC2)CC3)CC1	i	nt	nt	nt	i
Cc1ccc(C)c(S(=O)(=O)c2cnc(SCC(=O)Nc3ccc(F)cc3F)[nH]c2=O)c1	i	nt	nt	nt	?
Cn1ccsc1=NC(=O)c1ccc(Cl)cc1	14µM	?	i	?	17µM
CSc1ccc(NC(=O)Nc2cccn(Cc3ccccc3)c2=O)cc1	nt	i	i	i	10.7µM
CCCc1ccc(C(=O)CCC(=O)O)cc1	i	i	i	i	23.9µM
Cc1ccc(NC(=O)Cn2c(=O)n(Cc3nc(C)no3)c(=O)c3cc4c(cc32)OCO4)c(C)c1	nt	nt	nt	nt	i
COc1ccc(NC(=O)c2ccccc2)c([N+](=O)[O-])c1	?	?	i	2.82µM	?
Cc1cc(C)nc(N/N=C/c2sccc2C)n1	?	i	i	i	?
O=C(Nc1cccc(-c2ccc(N3CCOCC3)nn2)c1)c1ccccc1	nt	2.8µM	nt	?	2.7µM
c1ccc2c(c1)CC/C2=N/Nc1nc2ccccc2[nH]1	11µM	?	i	2.5µM	6.7µM
CCCSc1ncc(Cl)c(C(=O)NCc2ccc(OC)cc2)n1	i	nt	nt	nt	i
COc1cccc(CNC(=O)Cn2ncn3nc(-c4cccs4)cc3c2=O)c1OC	nt	nt	nt	nt	i
CCOC(=O)c1nc(N/N=C/c2ccccc2)sc1Br	nt	i	nt	i	7.6µM
N/C(=N\OC(=O)CCCOc1ccccc1)c1ccccn1	i	i	i	i	17µM
COc1ccc(C(=O)Nc2nnc(Cc3ccc(OC)c(OC)c3)s2)c(OC)c1	nt	i	nt	i	26.9µM
CCn1nc(C)cc1C(=O)Sc1ccc(C)cc1	nt	i	nt	i	16.9µM
Cc1ccc(-c2nnc(Nc3ccc(C(=O)N(C)C)cc3)c3ccccc23)cc1S(=O)(=O)NCC1CCCO1 (stereo not given)	i	i	i	i	11µM
SMILES	SMN2 splice up	NPC1 promoter act	Luc counter	Rab9 promoter act	FLuc modulator
COc1ccc(NC(=S)c2ccncc2)cc1	i	i	i	i	i
COc1cccc(N(C(=O)c2nc3nccc(C)n3n2)c2nc3ccccc3s2)c1	10µM	?	i	2µM	10.7µM
Cc1ccccc1-c1nc2ccccc2[nH]1	11µM	?	i	?	17µM
CN1C(=O)S/C(=C/c2cccnc2)C1=O	i	i	i	i	i
CC(C)(C)C(=O)Nc1ccc(-c2cn3ccsc3n2)cc1	?	0.282µM	?	0.126µM	0.536µM
c1ccc(-n2ncc3c(NC4CCCC4)ncnc32)cc1	nt	nt	nt	nt	4.78µM
Cc1cc(C)n2c(Nc3ccccc3)c(-c3ccccc3)nc2n1	i	nt	nt	nt	i
O=C(COC(=O)c1ccccc1NC(=O)C1CC1)c1ccc2c(c1)OCCO2	i	i	i	?	1.7µM
Cc1cc(C)n(C(C)CC(=O)Nc2ccc(C)c(N(C)C)c2)n1 (stereo not given)	nt	nt	nt	nt	i
CCc1ccccc1NC(=O)c1cc(-c2ccc(OC)cc2)on1	i	i	nt	i	i
COc1ccc(-c2csc3ncnc(Nc4ccccc4)c23)cc1	nt	nt	nt	nt	i
COC(=O)Cn1ncc2c(C)n(Cc3ccccc3)c(C)c2c1=O	18µM	?	i	?	12µM
Cc1ccccc1-c1nnc(-c2cccs2)o1	20µM	i	i	?	12µM
CC(=O)Nc1sc2c(c1C#N)CCCC2	i	nt	i	nt	i
O=C(O/N=C1\CCCc2ccccc21)c1cccc(Cl)c1	i	i	i	i	3µM
